Screens as filed in PubChem.
EP2 antag – blocks the human prostaglandin E2 receptor EP2; inhibition, % at 25 µM; C6 glioma cells expressing human EP2, cAMP TR-FRET; cells stimulated with saturating PGE2; 0.52% of 260,000 active; P43116;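 active means percent inhibition above 40 after rounding to a whole number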;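 further: rat C6 glioma host cells with rolipram phosphodiesterase inhibitor present; the protocol text gives 20 µM as final concentration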
EP2 mod – modulators of human EP2 prostaglandin E2 receptor; induction, % at 25 µM; P43116; 0.83% of 260,000 active; AID 940; EP2-expressing cells, cAMP HTRF FRET, PGE2 co-stimulation;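 active means compounds whose cAMP rise, as percent of the full-agonist control response, exceeds 60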;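 further: rat C6 glioma line stably carrying human EP2 under a CMV promoter; the protocol text gives 20 µM as final concentration; 100% = response of wells given 1 µM PGE2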
HSV replic up – HSV replication enhancement | maximum fold increase | 0.005% of 220,000 active | HSV replication augmentation in cells, fold increase | AID 1956; in the data active means maximum fold increase above about 1.5; tested in PC3 cells
Wee1 stabilizer – inhibitors of human Wee1 degradation | 1.2% of 220,000 active | HeLa Luc-Wee1K328M stability, luciferase luminescence; 100% = proteasome inhibitor MG132 effect | P30291 | reporter increase, % at 5 µM;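 active means activation above the mean of all tested compounds plus 3 SD, set per screening run, cut at about 8.8% in these data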;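 further: cells exposed to compound for 20 h before luminescence read; 0% = DMSO alone and 100% = MG132 at 30 µM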
Target sequence (P30291 whole entry K328M): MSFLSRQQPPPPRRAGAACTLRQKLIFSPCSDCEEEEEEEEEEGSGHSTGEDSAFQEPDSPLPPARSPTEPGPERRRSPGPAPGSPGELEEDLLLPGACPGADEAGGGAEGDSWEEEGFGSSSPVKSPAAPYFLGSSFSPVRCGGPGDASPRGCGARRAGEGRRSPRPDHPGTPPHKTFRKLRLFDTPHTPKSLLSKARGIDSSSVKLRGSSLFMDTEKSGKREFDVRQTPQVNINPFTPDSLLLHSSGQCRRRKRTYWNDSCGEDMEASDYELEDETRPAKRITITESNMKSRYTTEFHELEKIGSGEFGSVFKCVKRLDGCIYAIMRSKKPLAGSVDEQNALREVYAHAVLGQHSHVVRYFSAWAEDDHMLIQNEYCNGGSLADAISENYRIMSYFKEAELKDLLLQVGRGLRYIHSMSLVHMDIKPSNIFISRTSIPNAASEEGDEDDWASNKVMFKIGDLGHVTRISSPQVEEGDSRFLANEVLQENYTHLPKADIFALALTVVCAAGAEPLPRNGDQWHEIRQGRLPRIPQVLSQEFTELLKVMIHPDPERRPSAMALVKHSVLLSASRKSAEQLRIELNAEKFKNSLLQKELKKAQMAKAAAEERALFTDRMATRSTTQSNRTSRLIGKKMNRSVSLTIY
NCF1 inh – blocks human p47phox regulatory protein of NADPH oxidases | p47phox/p22phox peptide binding, fluorescence polarization, 2 h | inhibition, % at 24.7 µM | 0.53% of 220,000 active | P14598;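 active means inhibition above about 30%, limit read from the data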;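 further: 0% = p47phox with labelled peptide and 100% = labelled peptide alone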
Furin inhibitor – inhibitors of human furin | purified furin, fluorogenic substrate cleavage | inhibition, % at 20 µM or 30 µM | 0.061% of 220,000 active | P09958; in the data active means inhibition above about 25%
* marks the source's active call; other numbers are inactive results; i = inactive; ? = inconclusive; . = not tested or not shown. Hits are enriched below; roughly 2.8% of the tested compounds scored in any of these assays.

SMILES | EP2 antag | EP2 mod | HSV replic up | Wee1 stabilizer | NCF1 inh | Furin inhibitor
CCOc1ccc(CN2CCN(S(=O)(=O)c3ccccc3)CC2)cc1OC | 6.5 | -65.4 | . | . | . | .
CCOc1c(N2CC(C)OC(C)C2)c(=O)c1=O (centres undefined) | 5.6 | 3.6 | i | 9.4* | -9.5 | -25.9
CCOc1ccc(-n2c(SCC(=O)Nc3ccccc3)nnc2-c2ccncc2)cc1 | 14.3 | -3.0 | . | . | . | .
CN(CCOc1ccccc1)C(=O)COc1ncnc2ccccc12 | 9.1 | -42.2 | . | . | . | .
S=c1[nH]nc(-c2ccccc2Cl)n1Cc1ccccc1 | 3.8 | 28.6 | i | -3.1 | -2.9 | -10.9
CCOC(=O)c1c(NC(=O)COC)sc(C(C)=O)c1C | 8.6 | 30.3 | i | -0.1 | -0.4 | -16.5
COc1ccc(C)cc1NC(=O)N1CCCc2ccccc21 | 2.4 | 61.4* | i | 2.1 | -8.1 | -28.8
CC(C)(C)NS(=O)(=O)c1ccc(CCC(=O)N2CCc3ccccc3C2)cc1 | 11.0 | -4.3 | . | . | . | .
CCOC(=O)c1ccc(N=c2ssnc2Cl)cc1 | 7.6 | -48.2 | i | 3.2 | 16.9 | -17.3
O=c1[nH]c2ccc([N+](=O)[O-])cc2nc1/C=C(\O)c1ccccc1 | 4.6 | 10.0 | 1.65* | 0.8 | -1.5 | -11.9
CC1(C)CC(=O)C(/C=N/n2cnc3ccccc3c2=O)=C(O)C1 | 5.5 | -4.2 | i | 3.8 | -6.2 | 78.7*
Cc1cccc2cc(CN(C3CCCCC3)S(=O)(=O)c3ccc(F)cc3)c(=O)[nH]c12 | 4.9 | 32.1 | . | . | . | .
COC(=O)C12CCC(C)(c3nc4ccccc4nc31)C2(C)C (centres undefined) | 6.0 | 17.4 | i | -2.9 | -0.3 | -27.7
O=C(O)/C=C/c1ccc([N+](=O)[O-])o1 | 5.3 | 20.0 | i | -3.4 | -12.7 | -11.5
O=C(Nc1ccc2c(c1)Cc1ccccc1-2)[C@@H]1[C@H](C(=O)O)[C@]2(Cl)C(Cl)=C(Cl)[C@@]1(Cl)C2(Cl)Cl | 42.0* | -26.1 | . | . | . | .
COc1cc(C(=O)NC2CCSC2=O)cc(OC)c1OC (centres undefined) | 9.0 | -17.3 | . | . | . | .
O=C(COc1ccc([N+](=O)[O-])cc1)Nc1ccc(C(=O)Nc2ccccc2C(=O)O)cc1 | 8.7 | -72.4 | i | -1.0 | 48.2* | -10.6
CCCN(C(=O)c1cccs1)c1nnc(-c2ccc(OC)cc2)s1 | 9.1 | 10.5 | . | . | . | .
Cc1sc2cc3c(c(C(=O)c4ccccc4)[n+]2c1C)-c1cccc2cccc-3c12 | 16.9 | -37.9 | i | -0.7 | 36.9* | -24.4
CC(=O)c1ccc(NC(=O)C(C)Sc2nnc(-c3ccco3)c(-c3ccco3)n2)cc1 (centres undefined) | 14.1 | -3.2 | . | . | . | .
CC1Cc2cc(C(O)CN3CCN(c4ccccc4F)CC3)ccc2O1 (centres undefined) | 10.0 | -49.0 | . | . | . | .
O=c1[nH]c(=O)c2cc(S(=O)(=O)NCc3ccccc3CN3CCCC3)ccc2[nH]1 | 7.2 | -66.9 | . | . | . | .
CCCCC1C(=O)CC[C@H]2[C@@H]1CC(=O)[C@@H]2C/C=C\CCCC(=O)O (some centres undefined) | 14.3 | 80.3* | i | 0.4 | -5.7 | -8.1
Cc1cc(C)c2cc(CN(Cc3ccco3)S(=O)(=O)c3ccc(Cl)cc3)c(=O)[nH]c2c1 | 8.0 | -20.2 | . | . | . | .
CN1C(=O)N(C)C2(c3ccccc3)N(C)C(=O)NC12c1ccccc1 (centres undefined) | 2.0 | 7.3 | i | -1.3 | 49.0* | -22.2
SMILES | EP2 antag | EP2 mod | HSV replic up | Wee1 stabilizer | NCF1 inh | Furin inhibitor
CC(C)c1ccc(C2C(C#N)=C(N)C(C#N)(C#N)C3=CCN(C)CC32)cc1 (centres undefined) | 10.0 | 8.5 | . | . | . | .
CC(C)Oc1ccc(N2CC(C(=O)Nc3ccccc3)CC2=O)cc1 (centres undefined) | 1.1 | -20.8 | . | . | . | .
CCOCCn1c(SCCCc2ccccc2)nc2c1c(=O)[nH]c(=O)n2C | 16.6 | 62.2* | i | 1.1 | -9.3 | -13.8
Cc1ccc(C(=O)n2c3ccccc3c3ccccc32)cc1 | 14.5 | 63.7* | i | -0.5 | -0.7 | -19.2
O=C(c1cccc(Cl)c1)N1CCN(C2CCCCC2)CC1 | 7.7 | 7.8 | . | . | . | .
COc1ccc(C[C@H](N)C(=O)N[C@@H]2[C@@H](CO)OC(n3cnc4c(N(C)C)ncnc43)[C@@H]2O)cc1 (some centres undefined) | 21.2 | 7.5 | . | . | . | .
Cc1ccc(-c2cc(C(=O)O)c3cc(Br)ccc3n2)o1 | 15.5 | 23.2 | i | 9.0* | -0.7 | -14.2
C=CCn1c(SCc2c(C)noc2C)nc2sc3c(c2c1=O)CCCC3 | 3.9 | 6.3 | i | -2.0 | -2.4 | -0.9
COc1ccc(CN[C@@H]2CCC(=O)N[C@H]2c2cccc(F)c2)cc1Cn1ccnc1 | 5.6 | -37.7 | . | . | . | .
C(=C\c1nnc(-c2cccs2)o1)/c1ccccc1 | -3.7 | 35.5 | i | 4.0 | -12.7 | -14.5
CCN1c2ncccc2C(=O)NC12CCN(C(=O)C(C)n1ncc3ccccc3c1=O)CC2 (centres undefined) | 10.1 | -18.4 | . | . | . | .
N#CCc1ccc(NC(=O)/C=C/c2ccc([N+](=O)[O-])o2)cc1 | 29.7 | -90.2 | i | 9.3* | 2.7 | -26.8
COc1ccccc1-c1cc(C(=O)N2CCCc3ccccc32)no1 | 0.3 | 22.4 | i | 9.8* | -3.6 | -22.0
COc1ccc(/C=C/C(=O)NC(=S)Nc2cc3oc4ccccc4c3cc2OC)cc1 | 10.6 | 19.6 | i | 3.0 | 20.0 | 10.0
Cc1cccn2c(=O)c3cc(C(N)=S)c(=N)n(CCCOC(C)C)c3nc12 | 10.0 | 37.4 | i | 15.0* | 7.5 | -66.1
CCC(=O)NNC(=O)CSc1nc(C(C)C)nc2sc3c(c12)CCC(C)C3 (centres undefined) | 6.8 | 0.0 | . | . | . | .
Cc1nc2ccc(NC(=O)c3ccc(Cl)c([N+](=O)[O-])c3)cc2s1 | 10.0 | -1.4 | i | 1.3 | -4.5 | -22.9
Cc1cccc(N(C(=O)CNC(=O)c2ccco2)C(C(=O)NCC2CCCO2)c2ccccc2)c1 (centres undefined) | 11.9 | -14.8 | i | -0.7 | 6.9 | -14.5
CCc1c(C)sc2nc(C)nc(SCC(=O)Nc3cccc(C(C)=O)c3)c12 | 9.3 | 31.9 | . | . | . | .
CCOc1cc(/C=C2\SC(=S)N(C(C(=O)O)c3ccccc3)C2=O)ccc1O (centres undefined) | 4.0 | 11.7 | ? | 3.5 | -201.7 | -6.3
COc1ccc(-c2nc(NC(=O)c3[nH]c(C)c(C(C)=O)c3C)sc2C)cc1 | 99.8* | -64.2 | i | -1.5 | -45.3 | -11.8
CCSc1nc(C)nc2sc(C)c(C)c12 | 5.9 | 69.2* | i | 3.1 | -13.2 | -27.9
CC1CCN(C(c2ccc(N(C)C)cc2)c2nnnn2C2CCCC2)CC1 (centres undefined) | 11.9 | 8.8 | . | . | . | .
COc1ccccc1NC(=O)N(Cc1ccccc1)c1ccccn1 | -2.9 | 60.7* | i | 3.1 | -12.2 | -15.2
CC(C)N1CC=C2C(C1)C(c1ccc(Cl)cc1)C(C#N)=C(N)C2(C#N)C#N (centres undefined) | 10.1 | 78.8* | . | . | . | .
Cc1cc2cc3c(cc2nc1SCC(=O)Nc1ccccc1F)OCO3 | 15.5 | 10.9 | . | . | . | .
CCC(=O)Nc1nnc(-c2ccccc2F)s1 | 14.4 | -38.6 | . | . | . | .
CC1(C)N([O-])C(c2ccccc2)=C[N+](=O)C1(C)C | 7.6 | 8.9 | i | 9.3* | 1.0 | -12.8
Cc1cccc2cc(C(c3nnnn3Cc3ccccc3)N3CCN(c4ccccc4)CC3)c(=O)[nH]c12 (centres undefined) | 2.4 | 15.2 | i | -0.9 | -34.0 | -12.2
